Results with a measured potency or affinity are listed apart. Activity calls are given as the source filed them.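 How the source made its calls, unless noted: active means a dose-response fit showing signal loss, with half-maximal concentration no higher than twice the top tested dose; inconclusive means flat fit between 30% and 70% signal loss, or poor fit; inactive means the rest.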
Key:
[1] = C. neoformans lysis by adenylate kinase leakage – AK release luminescence, cherry-picks, dose response (AID 687000;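 active means fitted dose curve reaches 40% lysis signal rise at or below the highest valid concentration tested for that sample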;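 further: luminescent detection of adenylate kinase leaking from lysed yeast; 0% = median neutral control signal and 100% = double that signal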)
[2] = viability loss in HepG2 hepatoma cells – cell-based, cherry-picks, set 2, cytotoxicity control, dose response (AID 687002)
[3] = viability loss in HeLa cells – cell-based, ATP luminescence, cherry-pick samples, cytotoxicity control, dose response (AID 687004;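 active means a fitted half-maximal concentration no higher than twice the top valid tested dose, with signal falling as cells die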;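 further: 0% = neutral control median and -100% = staurosporine 10 µM control median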)

Measured: activity change, negative = cytotoxicity

CCOc1ccc(C(=O)NC(=S)Nc2ccccc2N2CCCCC2)cc1[N+](=O)[O-]
inactive: [1] | [2] | [3]

Cc1ccc(C(=O)NC(=S)Nc2cccc(NC(=O)c3ccccc3)c2)cc1[N+](=O)[O-]
inactive: [1] | [2] | [3]

CO[C@H]1CC[C@@H]2CCOc3c(C#N)cccc3C(=O)N(C)C[C@@H](OC)[C@@H](C)C(=O)N(C)C[C@@H]1O2
inactive: [1] | [2] | [3]

CC(=O)NC12CC3CC(C1)CC(C(=O)NCC(=O)Nc1c(C)cc(C)cc1C)(C3)C2
inactive: [1] | [2] | [3]

C[C@@H]1CN([C@H](C)CO)C(=O)CCCn2nncc2CO[C@H]1CN(C)Cc1cccc(C(F)(F)F)c1
inactive: [1] | [2] | [3]

Cc1cccc(NC(=O)CN(C)C(=O)C2CCCC2)c1C
inactive: [1] | [2] | [3]

O=C(COc1ccccc1)NCc1ccccc1
inactive: [1] | [2] | [3]

O=C(CSc1ncnc2c1cnn2-c1ccccc1)NCC1CCCO1 (stereo not given)
inactive: [1] | [2] | [3]

COc1ccc(NC(=O)CSc2ncnc3c2cnn3CCc2ccccc2)cc1
inactive: [1] | [2] | [3]

Cc1ccc(/C=C2\SC(=S)N(NS(=O)(=O)c3ccc(C)cc3)C2=O)cc1
inactive: [1] | [2] | [3]

CC(=O)c1ccc(N2CCN(C(=O)Cc3cccs3)CC2)cc1
inactive: [1] | [2] | [3]

C#CCN(C(=O)c1ccc(OC2CCN(C(=O)CCOC)CC2)cc1)C1CCCCC1
inactive: [1] | [2] | [3]

CCCC[C@@H]1CNC(=S)N1CCc1cccc(F)c1
inactive: [1] | [2] | [3]

Cc1ccc(OCC(=O)NC(C)c2ccccc2)cc1C (stereo not given)
inactive: [1] | [2] | [3]

CCOc1cc(CNC)ccc1OCC(=O)NC(C)(C)C
inactive: [1] | [2] | [3]

CCC(=O)Nc1ccc2c(c1)OC[C@H](C)N(C(=O)c1ccc(F)cc1)C[C@@H](C)[C@@H](OC)CN(C)C2=O
inactive: [1] | [2] | [3]

CCNC(=O)C[C@H]1CC[C@@H](NC(=O)NC2CCCCC2)[C@H](CO)O1
inactive: [1] | [2] | [3]

C[C@@H]1CN([C@@H](C)CO)S(=O)(=O)c2ccc(C3=CCCC3)cc2O[C@@H]1CN(C)Cc1ccccc1F
inactive: [1] | [2] | [3]

COCCN1C(=O)CCC1(C)C(=O)Nc1c(C)cccc1C (stereo not given)
inactive: [1] | [2] | [3]

CC(C)Sc1nc2ncnc(N)c2[nH]1
inactive: [1] | [2] | [3]

Cc1ccc(NC(=S)NCc2ccc(Cl)cc2)c(OC(F)F)c1
inactive: [1] | [2] | [3]

O=C(c1cccs1)N1CCN(c2nc3ccccc3s2)CC1
inactive: [1] | [2] | [3]

CC(=O)N[C@H]1CC[C@H](CCNC(=O)C2CCC2)O[C@@H]1CO
inactive: [1] | [2] | [3]

C[C@H]1CN([C@@H](C)CO)S(=O)(=O)c2ccc(Br)cc2O[C@H]1CN(C)S(=O)(=O)c1ccccc1F
inactive: [1] | [2] | [3]

O=C(C[C@H]1CC[C@H]2[C@@H](COC[C@H](O)CN2Cc2cc(F)cc(F)c2)O1)Nc1nccs1
inactive: [1] | [2] | [3]

C[C@@H]1CN([C@@H](C)CO)C(=O)c2cc(-c3cncnc3)cnc2O[C@H]1CN(C)C(=O)CN1CCOCC1
inactive: [1] | [2] | [3]

C[C@H]1CN([C@@H](C)CO)C(=O)c2cc(C#CCN(C)C)cnc2O[C@@H]1CN(C)C(=O)Nc1cccc(F)c1
inactive: [1] | [2] | [3]

CCC(=O)N1[C@H](CO)[C@H](c2ccc(-c3ccc(F)cc3)cc2)[C@@H]1CNC(C)=O
inactive: [1] | [2] | [3]

O=C(c1cccnc1)N1C[C@H]2[C@@H](c3ccccc31)[C@@H](CO)N2C(=O)Nc1ccc(F)cc1
inactive: [1] | [2] | [3]

CC(NC(=O)COc1ccccc1C(C)(C)C)c1ccccc1 (stereo not given)
inactive: [1] | [2] | [3]

COCC#Cc1cnc2c(c1)C(=O)N([C@@H](C)CO)C[C@H](C)[C@H](CN(C)C(=O)Nc1ccc(OC)cc1)O2
inactive: [1] | [2] | [3]

Cc1ccccc1OCC(=O)NCc1ccccc1
inactive: [1] | [2] | [3]

COC(=O)C1=C(C)N(Cc2ccc(Cl)cc2)C(=S)NC1c1cccc(OC)c1 (stereo not given)
inactive: [1] | [2] | [3]

N#C[C@H]1[C@@H](c2ccccc2)[C@@H](CO)N1C(=O)Cc1ccccc1
inactive: [1] | [2] | [3]

CN(C)CCCn1c(=O)n(C2CCCCC2)c(=O)c2c3c(sc21)CCCCC3
inactive: [1] | [2] | [3]

CC(C)C(=O)N1CCC1(C)C(=O)Nc1ccccc1C(C)(C)C (stereo not given)
inactive: [1] | [2] | [3]

O=C1CCC(C(=O)Nc2cccc3ccccc23)N1 (stereo not given)
inactive: [1] | [2] | [3]

C[C@H]1CN([C@@H](C)CO)C(=O)CCCn2cc(nn2)CO[C@@H]1CN(C)Cc1ccc(C(F)(F)F)cc1
inactive: [1] | [2] | [3]

CC(C)N1C(=O)C2(OCCCO2)c2cc(Br)ccc21
inactive: [1] | [2] | [3]

CCN(C(=O)CSc1ncnc2c1cnn2-c1ccccc1)C1CCS(=O)(=O)C1 (stereo not given)
inactive: [1] | [2] | [3]

CC(C)NC(=O)N(C)C[C@@H]1Oc2c(NC(=O)C3CCCCC3)cccc2C(=O)N([C@@H](C)CO)C[C@@H]1C
inactive: [1] | [2] 11.5% [at 6 µM] | [3]

Cc1cc(C)c(NC(=O)CN(C2CCCCC2)C2CCCCC2)c(C)c1
inactive: [1] | [2] | [3]

CCCC(=O)N1CCC1(C)C(=O)Nc1cc(C)ccc1C (stereo not given)
inactive: [1] | [2] | [3]

CCCNC(=O)C[C@H]1CC[C@H]2[C@@H](COC[C@@H](O)CN2S(=O)(=O)c2ccc(Oc3ccccc3)cc2)O1
inactive: [1] | [2] | [3]

O=C1CCC(C(=O)Nc2ccc([N+](=O)[O-])cc2)N1 (stereo not given)
inactive: [1] | [2] | [3]

O=C(Nc1ccc2ncccc2c1)c1ccccc1
inactive: [1] | [2] | [3]

COc1ccccc1-c1ccc([C@H]2[C@H](C#N)N(C(=O)C3CC3)[C@H]2CO)cc1
inactive: [1] | [2] | [3]

C[C@H](CO)N1C[C@H](C)[C@H](CN(C)Cc2ccc(Cl)c(Cl)c2)Oc2c(NC(=O)Nc3ccccc3)cccc2C1=O
inactive: [1] | [2] | [3]

O=C(COc1ccc2c(c1)CCC2)NCc1ccc(Cl)cc1
inactive: [1] | [2] | [3]

S=C(NCCc1cccc(Cl)c1)NC1CCCCC1
inactive: [1] | [2] | [3]

O=C(Nc1ccc(N2CCOCC2)cc1N1CCOCC1)c1cccc([N+](=O)[O-])c1
inactive: [1] | [2] | [3]

O=C(NC(=S)Nc1ccccc1N1CCOCC1)c1ccc([N+](=O)[O-])cc1
inactive: [1] | [2] | [3]

C[C@@H]1CN([C@H](C)CO)C(=O)c2cccc(NC(=O)c3ccncc3)c2O[C@H]1CN(C)C(=O)Nc1ccc(C(F)(F)F)cc1
inactive: [1] | [2] | [3]

O=C(CN1CCOCC1)N[C@@H]1CC[C@@H](CCNC(=O)C2CCC2)O[C@@H]1CO
inactive: [1] | [2] | [3]

C[C@H]1CN([C@@H](C)CO)C(=O)Cc2cc(NS(=O)(=O)c3cn(C)cn3)ccc2O[C@@H]1CN(C)Cc1ccc(Oc2ccccc2)cc1
inactive: [1] | [2] | [3]

COc1ccc(NC(=O)CN2CCN(S(=O)(=O)c3ccc(C(C)C)cc3)CC2)cc1OC
inactive: [1] | [2] | [3]

O=C(c1cccc(F)c1)N1C[C@H]2[C@@H](c3ccccc31)[C@@H](CO)N2Cc1cocn1
inactive: [1] | [2] | [3]

O=C(COc1ccccc1)NCc1ccc2c(c1)OCO2
inactive: [1] | [2] | [3]

C[C@@H]1CN([C@H](C)CO)C(=O)c2ccccc2-c2ccccc2CO[C@H]1CN(C)S(=O)(=O)c1cccc(C#N)c1
inactive: [1] | [2] | [3]

CC(C)c1ccc(OCC(=O)NC(C)c2ccccc2)cc1 (stereo not given)
inactive: [1] | [2] | [3]

Source: PubChem BioAssay
